Laboratory results published in PubChem BioAssay (Tox21).
Results filed as inconclusive are left out. The source made the active and inactive calls. Unless noted, calls come from the whole dose curve.

assay: qHTS assay to identify small molecule antagonists of the sonic hedgehog signaling (Shh) pathway - cell viability counter screen (AID 1259367; active = well fitted cell-killing curve with a large enough effect in the repeat runs; note: nearly all actives have a fitted effect of over 55% in size); conditions: NIH/3T3 Gli1-Luc viability, CellTiter-Fluor, 24 h; series mostly up to 92.4 µM; viability change, negative = cytotoxic: at the top concentration
Procedure, shortened: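 Using CellTiter-Fluor, viability of Gli1-Luc reporter 3T3 cells is read by fluorescence in the wells used for the Shh luciferase assay. Treatment lasts 23 hr with conditioned medium, then reagent 1 hr at 37C.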
% is set by controls: 0 for no effect and ±100 for the full control effect.

SMILES | viability change, negative = cytotoxic
CCCCC(CC)COC(=O)OOC(C)(C)C (stereo not drawn) | 6.14% (inactive)
CC1CN1 (stereo not drawn) | 4.45% (inactive)
O=S(=O)(NS(=O)(=O)C(F)(F)F)C(F)(F)F | -3.31% (inactive)
O.O.O.O.O.O.O.O=S(=O)([O-])[O-].[Co+2] | 0.49% (inactive)

assay: qHTS assay to identify small molecule agonists of the sonic hedgehog signaling (Shh) pathway (AID 1259368); conditions: NIH/3T3 Gli1-Luc reporter, luciferase, 24 h; series mostly up to 92.4 µM; activity change: at the top concentration; note: nearly all actives have a fitted effect of over 15% in size; note: potency is the fitted concentration of half-maximal effect;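 for activity change: NIH/3T3-derived 3T3Gli1-Luc cells carrying a stable Gli1-driven firefly luciferase reporter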
Procedure, shortened: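 NIH/3T3-derived 3T3Gli1-Luc cells with stably integrated Gli1-driven firefly luciferase, 2,000 cells/well, compounds added after 4 hr. Incubated 24 hr at 37C, 5% CO2; luminescence read after 30 min with luciferase reagent at room temperature.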

SMILES | activity change | Potency
Nc1cc(Cl)ccc1Cl | -1.77% (inactive) | 
O=c1[nH]c(Cl)c(Cl)cc1Cl | 0.159% (inactive) | 
CSC(=O)c1c(C(F)F)nc(C(F)(F)F)c(C(=O)SC)c1CC(C)C | -2.18% (inactive) | 
Cc1ccc(C)c2ccccc12 | -0.747% (inactive) | 
CC(Cc1ccccc1)N(C)Cc1ccco1 (stereo not drawn) | -0.38% [at 42.5 µM, stronger effect = higher value] (inactive) | 
O=C(CCCCl)c1ccc(F)cc1 | 1.71% [at 42.5 µM, stronger effect = higher value] (inactive) | 
O=C(NC(=O)c1ccccc1Cl)Nc1ccc(OC(F)(F)F)cc1 | 0.278% (inactive) | 
Oc1cccc(Cl)c1Cl | -0.299% (inactive) | 
CCCCC/C=C\C/C=C\C/C=C\C/C=C\CCCC(=O)NCC(=O)O | 1.82% [at 42.5 µM, stronger effect = higher value] (inactive) | 
O=C(N[C@H]1N=C(c2ccccc2F)c2cccc3c2N(CC3)C1=O)c1cc2ccccc2[nH]1 | 0.199% [at 42.5 µM, stronger effect = higher value] (inactive) | 
CNC(C)(C)Cc1ccccc1 | -1.04% [at 42.5 µM, stronger effect = higher value] (inactive) | 
O=[N+]([O-])[O-].[Tl+] | -6.78% (inactive) | 
ClC(Cl)C(Cl)(Cl)Cl | 5.26% (inactive) | 
C[C@@H]1CC2=CC(=O)CC[C@@H]2[C@H]2CC[C@@]3(C)[C@@H](CC[C@]3(C)O)[C@@H]21 | 1.16% [at 42.5 µM, stronger effect = higher value] (inactive) | 
Brc1ccc(Oc2ccc(Br)cc2Br)c(Br)c1 | 0.782% (inactive) | 
CC(C)Br | -0.368% (inactive) | 
[O-][Cl+3]([O-])([O-])O | 1.77% (inactive) | 
CC(C)[C@@H](Nc1ccc(C(F)(F)F)cc1Cl)C(=O)OC(C#N)c1cccc(Oc2ccccc2)c1 (stereo partly drawn) | 2.83% (inactive) | 
N#CCCl | -0.404% (inactive) | 
CCCC[N+]1(C)CCCC1 (tested in a mixture with another compound) | -17.6% (inactive) | 
Cc1ccc([N+](=O)[O-])[c]2c1[O][Hg]2 | -6.46% [at 42.5 µM, stronger effect = higher value] (inactive) | 
COC(=O)/C=C(\C)OP(=O)(OC)OC | -1.05% (inactive) | 
COP(=S)(OC)Oc1ccc([N+](=O)[O-])c(C)c1 | 1.9% (inactive) | 
CCC[CH2][Sn]([CH2]CCC)([O]C(C)=O)[O]C(C)=O | -20.7% (inactive) | 
Nc1nc(N)c(N)c(N)n1 | 0.824% (inactive) | 
CCC(C)Nc1c([N+](=O)[O-])cc(C(C)(C)C)cc1[N+](=O)[O-] (stereo not drawn) | 8.63% (inactive) | 
O=C(NC(=O)c1c(F)cccc1F)Nc1ccc(Oc2ccc(C(F)(F)F)cc2Cl)cc1F | -1.28% (inactive) | 
O=S(=O)(NS(=O)(=O)C(F)(F)F)C(F)(F)F | -15.1% (inactive) | 
O.O.O.O.O.O.O.O=S(=O)([O-])[O-].[Co+2] |  | 61.5 µM (active)
